Experimental data as given in PubChem BioAssay (NCI).
The panel holds about 79,000 compounds, 15% with a hit somewhere; the sample as a whole holds those more often. Active and inactive are the calls of the source. Cut-off read from the data, not from the text of the source: active = growth inhibition above about 70%; inactive = the rest. Where a SMILES comes first, the peptide text is derived from it. [ ]: non-standard residue; d: D form. The star is where a group is joined. ξ: configuration not given here. ξF = NC(Cc1ccccc1)C(=O)O; Cbz = O=C(OCc1ccccc1)*; Aib = CC(C)(N)C(=O)O; NHNH2 = NN*

What was measured:
[1] = NCI Yeast Anticancer Drug Screen. Data for the rad50 strain (AID 155);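 note: 0% = growth of vehicle-only cultures of the same strain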; settings: S. cerevisiae rad50 strain growth inhibition; at 50.0 µM; hits give high values
How it was run: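 Yeast carrying a defined DNA repair defect were exposed to test compounds, and growth was compared with vehicle-treated controls to give percent inhibition.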

[2] = NCI Yeast Anticancer Drug Screen. Data for the mec2-1 strain (AID 157); settings: S. cerevisiae mec2-1 strain, at 50.0 µM, hits give high values
How it was run: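 Mutant yeast (mec2-1) grown with compound; growth inhibition relative to vehicle control reported.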

[3] = NCI Yeast Anticancer Drug Screen. Data for the sgs1 mgt1 strain (AID 161);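 note: 0% = growth of cultures given vehicle only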; settings: S. cerevisiae sgs1 mgt1 strain, at 50.0 µM, hits give high values
How it was run: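 This yeast growth screen uses a strain with defined DNA-repair lesions; compound-treated growth is compared with vehicle-treated growth.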

[4] = NCI Yeast Anticancer Drug Screen. Data for the cln2 rad14 strain (AID 165);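 note: 0% = growth equal to vehicle treated cultures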; settings: S. cerevisiae cln2 rad14 strain, at 50.0 µM, hits give high values
How it was run: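 Readout is yeast growth inhibition versus vehicle-treated controls, using a strain with cln2 and rad14 alterations exposed to compound.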

[5] = NCI Yeast Anticancer Drug Screen. Data for the bub3 strain (AID 167); settings: S. cerevisiae bub3 mutant strain, at 50.0 µM, hits give high values
How it was run: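 Compounds were applied to a genetically altered yeast strain carrying a cell-cycle control defect. Growth inhibition was scored against vehicle-treated controls.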

[6] = NCI Yeast Anticancer Drug Screen. Data for the mlh1 rad18 strain (AID 175); settings: S. cerevisiae mlh1 rad18 strain growth inhibition; at 50.0 µM; hits give high values
How it was run: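 Genetically defined yeast (DNA repair-deficient) exposed to compounds; growth inhibition determined relative to vehicle.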

Measured: growth inhibition

Nc1ncnc2c1ncn2C[c-]1[c-][c-][c-][c-]1.[Fe].[c-]1[c-][c-][cH-][c-]1
inactive: [1] -4.95% | [2] -23.8% | [3] -11.9% | [4] -40.7% | [5] -15.7% | [6] -8.8%

O=c1ccc(O)c[nH]1
inactive: [1] 12.3% | [2] 18.8% | [3] 34.7% | [4] 9.95% | [5] 2.8% | [6] 16.1%

CCNC(=O)OCCN(CCOC(=O)NCC)CCc1ccccc1
inactive: [1] 8.7% | [2] 9.15% | [3] 15.5% | [4] -7.75% | [5] -17.4% | [6] 6.3%

OC(C1=NNC(C(O)c2ccccc2)=NN1)c1ccccc1 (stereo not drawn)
inactive: [1] -29% | [2] 4.7% | [3] 22% | [4] -20.4% | [5] -2.45% | [6] 5.8%

C#CC(C)OC(=O)Nc1ccccc1 (stereo not drawn)
inactive: [1] 28.6% | [2] -22.2% | [3] 3.4% | [4] -3.95% | [5] -7.65% | [6] -8.3%

Cc1cc2sc(C)[n+](CCCOS(=O)(=O)[O-])c2cc1C
inactive: [1] -22.6% | [2] -23.9% | [3] -40% | [4] 36.3% | [5] -0.95% | [6] -35.9%

Nc1n[nH]c(=S)s1
inactive: [1] 6.8% | [2] -12.1% | [3] 7.35% | [4] -8.7% | [5] -12.3% | [6] 3.55%

C/C=C(\C)C(=O)OCC1=CCC2CCC(O)N12 (stereo not drawn)
inactive: [1] 5.75% | [2] 0.05% | [3] 0.1% | [4] 6.05% | [5] 10.1% | [6] 8.55%

O=C(O)c1c2ccccc2nc2c1sc1ccccc12
inactive: [1] -17.9% | [2] -8% | [3] -3.05% | [4] -63.6% | [5] -1.45% | [6] -7.85%

NC(=O)C1CCCN1C(=O)C(Cc1cnc[nH]1)NC(=O)C1CCCC1 (stereo not drawn)
inactive: [1] -46.4% | [2] -1.6% | [3] -1.65% | [4] 8.1% | [5] 7.05% | [6] -8.35%

O=S(O)c1cc(Cl)c(O)c(Cl)c1
inactive: [1] -7.1% | [2] 1.3% | [3] -7.05% | [4] -37.5% | [5] -5.1% | [6] -2.75%

CN(C)c1ccc(C(=Cc2ccccc2)c2ccc(N(C)C)cc2)cc1
inactive: [1] -0.9% | [2] 18.3% | [3] -2.8% | [4] -63.6% | [5] 0.8% | [6] 5.5%

COc1ccc2c(c1)CCCN1CCc3cc(OC)c(OC)cc3C21 (stereo not drawn)
inactive: [1] 21.1% | [2] 60.8% | [3] -21.3% | [4] -8.85% | [5] 4.5% | [6] -17.7%

CC(C)c1sc([S-])n[n+]1-c1ccccc1
inactive: [1] 10.2% | [2] -0.65% | [3] -9.5% | [4] -15.4% | [5] -4.3% | [6] 7%

c1ccc(-c2c3ccccc3cc3c2ccc2ccccc23)cc1
inactive: [1] -13.4% | [2] -12.2% | [3] -3.95% | [4] 9.25% | [5] 19.5% | [6] 0.55%

CCOC(=O)/C(F)=C/c1ccc(C)cc1
inactive: [1] 20.6% | [2] -8.55% | [3] 3.85% | [4] 11.1% | [5] 0.15% | [6] 8.4%

Cc1ccc2[nH]c3c(ncc4[nH]c5ccccc5c43)c2c1
inactive: [1] 59.3% | [2] 44.1% | [3] 62.8% | [4] 52.1% | [5] 62.9% | [6] 62%

Clc1ccc(N=C2CCCCC2)cc1
inactive: [1] 12.4% | [2] -12.5% | [3] -0.2% | [4] 8.45% | [5] -18.2% | [6] 1.9%

C=C1SC(=Nc2ccc(Cl)cc2)N(c2nc(Cl)nc(Cl)n2)C12CCCCC2
inactive: [1] -16.4% | [2] -21.1% | [3] 19.4% | [4] 14% | [5] 10.2% | [6] 20.6%

CCOC(=O)c1ccc(Cl)cc1
inactive: [1] -14% | [2] -16.8% | [3] -25.1% | [4] -23.8% | [5] -30.8% | [6] -25.1%

O=C(/N=C/c1c(O)c2ccccc2oc1=O)NC1CCCCC1
inactive: [1] -16.1% | [2] -9.2% | [3] -25.9% | [4] 0.65% | [5] -17.6% | [6] -5.8%

C/C(CC(O)(C(F)(F)F)C(F)(F)F)=N\O
inactive: [1] -29.8% | [2] -51.2% | [3] -20.4% | [4] -15.9% | [5] -19.5% | [6] -5.65%

CC(C)(NC(=O)OCc1ccccc1)C(=O)NC(Cc1ccccc1)C(=O)NN (stereo not drawn) (Cbz-[Aib]-[ξF]-NHNH2)
inactive: [1] 0.55% | [2] 7.35% | [3] 7% | [4] 20.9% | [5] 15.4% | [6] -20.1%

CCCCSc1ncnc2nc(C)[nH]c12
inactive: [1] -9.85% | [2] -20.6% | [3] -7.7% | [4] -25.6% | [5] -14% | [6] -12.7%

O=C(O)c1cccc(F)c1C(=O)O
inactive: [1] -4.5% | [2] -3.65% | [3] -1.5% | [4] -20.4% | [5] -2.95% | [6] 7.3%

COc1ccc(N=Nc2c(-c3ccccc3)nn(C(=O)CC(=O)Nc3cccc(Cl)c3)c2-c2ccccc2)cc1
inactive: [1] -2.65% | [2] 5.9% | [3] -6.3% | [4] 12.6% | [5] 26.3% | [6] -13.5%

COC(=O)/C=C(\C)CC(O)/C=C(\C)CCC=C(C)C (stereo not drawn)
active: [3] 75.1%
inactive: [1] 21.1% | [2] 49.1% | [4] 12.8% | [5] 60.5% | [6] -23.1%

Cc1ccc(O)c(C=O)c1
inactive: [1] -31.1% | [2] -42.1% | [3] -7.65% | [4] 11.7% | [5] -25.7% | [6] -6.8%

O=c1cc[nH]c(=S)[nH]1.[Pt]
inactive: [1] 12.1% | [2] 19.3% | [3] 5.55% | [4] -19.4% | [5] 0.7% | [6] 28.6%

C#CCn1cnc2c1c(=O)n(C)c(=O)n2C
inactive: [1] 10.2% | [2] -12.7% | [3] -7.35% | [4] -0.8% | [5] -11.7% | [6] -10.7%

CNC(=O)c1ccc(C(=O)NC)cc1
inactive: [1] -19.1% | [2] -26.1% | [3] -42.9% | [4] 3.95% | [5] -41.9% | [6] -1.75%

FCCN(CCF)Cc1ccc2c(c1)OCO2
inactive: [1] -4.8% | [2] -12.3% | [3] 2.05% | [4] -63.1% | [5] -3.1% | [6] -7.4%

O=C(OCC(OC(=O)c1ccccc1)C(OC(=O)c1ccccc1)C(O)C(O)CO)c1ccccc1 (stereo not drawn) (tested in a mixture with another compound)
inactive: [1] -6.8% | [2] -4.1% | [3] 9.55% | [4] -17.9% | [5] -12.2% | [6] 28.6%

Cc1cc(C)[n+](C)c(/C=C\c2ccc(Cl)cc2)n1
inactive: [1] 7.3% | [2] -6.95% | [3] 10.8% | [4] 3% | [5] -4.45% | [6] 12.9%

CN1C/C(=C\c2ccco2)c2nc(N)nc(-c3ccco3)c2C1
inactive: [1] -6.15% | [2] -3.35% | [3] 8.9% | [4] 35.5% | [5] 6.85% | [6] -4.15%

Cc1ccc(S(=O)(=O)Oc2cc(-c3ccccc3)nc3ccccc23)cc1
inactive: [1] 5.35% | [2] -7.25% | [3] 2.95% | [4] 11.7% | [5] 27.6% | [6] 9.85%

Nc1nnc(N)c2nc(-c3ccccc3)c(-c3ccccc3)nc12
inactive: [1] 10.4% | [2] 16.4% | [3] 28.1% | [4] -14.8% | [5] 8.15% | [6] 20.9%

CC(C)(C)CC(C)(C)c1ccc(OCc2ccc(C(F)(F)F)cc2)cc1
inactive: [1] 14.2% | [2] 10.9% | [3] 5.1% | [4] 13.4% | [5] -4.8% | [6] -1.7%
